Results: ChEMBL document CHEMBL3988442, “University of Dundee, Small-Polar-MMV Screening Library” (2021)
For some assays here: Results with a measured potency or affinity are listed apart.

Tests used:
Set-up in all cases: scale not given: direction of the effect not stated beside the values
[1] = target: Protein translocase subunit SecA (Escherichia coli (strain K12)) (UniProt P10408); test: Assay to Identify E. coli SecA ATPase Inhibitors; format: functional; conditions: 30 µM
[2] = target: T1, Ubiquitin-activating enzyme e1, putative (Leishmania donovani (strain BPK282A1)) (UniProt E9BSI1); test: Leishmania donovani Ubiquitin Activating Enzyme (LdE1); format: functional; conditions: 30 µM
T1 sequence (whole entry): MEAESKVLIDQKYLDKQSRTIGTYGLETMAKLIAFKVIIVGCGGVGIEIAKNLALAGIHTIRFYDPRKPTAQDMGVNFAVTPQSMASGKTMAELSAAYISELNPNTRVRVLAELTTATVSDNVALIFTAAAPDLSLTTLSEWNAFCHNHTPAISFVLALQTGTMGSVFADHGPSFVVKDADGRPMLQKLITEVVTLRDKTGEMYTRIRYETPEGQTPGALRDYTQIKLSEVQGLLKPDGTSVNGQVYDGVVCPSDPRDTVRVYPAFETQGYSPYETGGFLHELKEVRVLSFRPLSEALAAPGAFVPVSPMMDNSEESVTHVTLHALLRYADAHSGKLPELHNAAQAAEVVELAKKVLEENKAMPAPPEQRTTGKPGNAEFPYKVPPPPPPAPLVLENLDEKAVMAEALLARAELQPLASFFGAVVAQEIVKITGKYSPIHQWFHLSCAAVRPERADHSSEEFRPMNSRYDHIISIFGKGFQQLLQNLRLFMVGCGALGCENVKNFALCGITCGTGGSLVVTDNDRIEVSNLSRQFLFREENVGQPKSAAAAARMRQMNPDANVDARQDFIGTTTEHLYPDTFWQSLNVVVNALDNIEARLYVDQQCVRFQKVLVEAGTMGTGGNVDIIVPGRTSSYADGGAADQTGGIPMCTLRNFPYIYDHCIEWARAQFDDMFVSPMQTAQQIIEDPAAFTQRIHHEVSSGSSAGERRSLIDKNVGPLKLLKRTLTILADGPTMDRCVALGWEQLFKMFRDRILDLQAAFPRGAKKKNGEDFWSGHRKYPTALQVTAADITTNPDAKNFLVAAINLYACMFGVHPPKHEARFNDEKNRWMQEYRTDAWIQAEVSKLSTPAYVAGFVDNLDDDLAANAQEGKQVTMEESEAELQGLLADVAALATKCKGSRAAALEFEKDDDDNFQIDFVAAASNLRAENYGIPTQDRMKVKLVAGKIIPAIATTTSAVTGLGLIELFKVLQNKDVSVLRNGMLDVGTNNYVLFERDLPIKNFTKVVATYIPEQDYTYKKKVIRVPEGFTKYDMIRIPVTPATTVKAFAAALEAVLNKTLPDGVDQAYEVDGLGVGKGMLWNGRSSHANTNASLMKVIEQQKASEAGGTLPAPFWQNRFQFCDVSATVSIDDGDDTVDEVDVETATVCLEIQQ

[3] = target: AMP-activated protein kinase, AMPK (Homo sapiens) (UniProt P54646+O43741+P54619+Q9UGJ0+Q9Y478+Q13131+Q9UGI9); test: AMP-dependent Kinase enzyme assay. An in vitro enzyme assay that detects ADP turnover that is directly proportional to AMPK activity. This uses naive AMPK that is activated during the assay with MK-8722; format: functional; conditions: 30 µM
[4] = target: Sialic acid-binding Ig-like lectin 9 (Homo sapiens) (UniProt Q9Y336); test: Hs-Siglec9 ALPHAscreen SOP 20170721; conditions: 10 µM
Chain of Sialic acid-binding Ig-like lectin 9 (Homo sapiens) (Q9Y336 whole entry): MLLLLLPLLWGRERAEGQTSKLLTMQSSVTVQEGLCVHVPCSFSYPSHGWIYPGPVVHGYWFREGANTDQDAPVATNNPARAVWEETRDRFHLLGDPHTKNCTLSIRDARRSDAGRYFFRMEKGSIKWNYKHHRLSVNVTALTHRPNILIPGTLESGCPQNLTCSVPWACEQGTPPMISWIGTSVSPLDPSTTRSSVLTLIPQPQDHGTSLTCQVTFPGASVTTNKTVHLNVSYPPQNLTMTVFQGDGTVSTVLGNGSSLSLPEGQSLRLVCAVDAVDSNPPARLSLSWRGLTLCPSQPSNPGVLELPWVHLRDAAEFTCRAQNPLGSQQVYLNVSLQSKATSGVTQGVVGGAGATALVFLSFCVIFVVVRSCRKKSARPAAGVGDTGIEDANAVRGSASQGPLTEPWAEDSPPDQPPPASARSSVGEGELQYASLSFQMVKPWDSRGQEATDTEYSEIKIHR

Trypanosoma cruzi = test: Trypanosoma cruzi phosphomannomutase and mannose-1-phosphate guanylyltransferase assay; format: functional; conditions: 10 µM
[5] = target: T2, Arginase-2, mitochondrial (Homo sapiens) (UniProt P78540); test: in vitro enzyme assay to detect the production of urea directly proportional to the activity of Arginase II; format: functional; conditions: 33.3 µM; also: in the data most compounds retested in dose-response had high values
T2 sequence (whole entry): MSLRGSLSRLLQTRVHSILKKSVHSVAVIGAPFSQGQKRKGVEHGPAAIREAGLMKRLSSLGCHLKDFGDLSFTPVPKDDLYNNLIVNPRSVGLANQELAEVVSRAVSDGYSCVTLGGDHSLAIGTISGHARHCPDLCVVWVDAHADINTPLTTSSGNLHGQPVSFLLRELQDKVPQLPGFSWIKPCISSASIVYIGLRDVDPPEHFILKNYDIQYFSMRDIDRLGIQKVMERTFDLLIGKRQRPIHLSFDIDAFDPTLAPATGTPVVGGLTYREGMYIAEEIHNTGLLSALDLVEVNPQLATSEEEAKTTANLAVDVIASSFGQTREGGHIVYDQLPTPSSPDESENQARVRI

[6] = target: T3, Proteasome subunit beta (Trypanosoma cruzi) (UniProt O96673); test: Trypanosoma cruzi proteasome chymotrypsin-like activity (TcProtChymo) assay.; also: in the data most compounds retested in dose-response had high values; format: functional; conditions: 9.37 µM
T3 sequence (whole entry): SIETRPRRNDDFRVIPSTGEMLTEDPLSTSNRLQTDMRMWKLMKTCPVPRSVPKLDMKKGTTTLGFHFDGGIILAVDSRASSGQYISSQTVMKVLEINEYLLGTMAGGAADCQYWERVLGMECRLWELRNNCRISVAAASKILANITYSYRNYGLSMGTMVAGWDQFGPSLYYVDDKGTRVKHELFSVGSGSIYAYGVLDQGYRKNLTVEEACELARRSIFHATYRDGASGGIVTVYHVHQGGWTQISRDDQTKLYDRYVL

Homo sapiens = species: Homo sapiens; test: To identify inhibition of the IFN signalling (Jak-Stat) pathway via expression of an eGFP reporter gene under the control of an IFN-stimulated response element (ISRE) containing MxA promoter.; format: functional; conditions: 30 µM
[7] = target: T4, Tyrosyl-tRNA synthetase, putative (Trypanosoma cruzi (strain CL Brener)) (UniProt Q4DSP6); test: Trypanosoma cruzi tyrosyl tRNA synthetase (TcYRS) _High Tyrosine SOP; format: functional; conditions: 30 µM; also: in the data most compounds retested in dose-response had high values
T4 sequence (whole entry): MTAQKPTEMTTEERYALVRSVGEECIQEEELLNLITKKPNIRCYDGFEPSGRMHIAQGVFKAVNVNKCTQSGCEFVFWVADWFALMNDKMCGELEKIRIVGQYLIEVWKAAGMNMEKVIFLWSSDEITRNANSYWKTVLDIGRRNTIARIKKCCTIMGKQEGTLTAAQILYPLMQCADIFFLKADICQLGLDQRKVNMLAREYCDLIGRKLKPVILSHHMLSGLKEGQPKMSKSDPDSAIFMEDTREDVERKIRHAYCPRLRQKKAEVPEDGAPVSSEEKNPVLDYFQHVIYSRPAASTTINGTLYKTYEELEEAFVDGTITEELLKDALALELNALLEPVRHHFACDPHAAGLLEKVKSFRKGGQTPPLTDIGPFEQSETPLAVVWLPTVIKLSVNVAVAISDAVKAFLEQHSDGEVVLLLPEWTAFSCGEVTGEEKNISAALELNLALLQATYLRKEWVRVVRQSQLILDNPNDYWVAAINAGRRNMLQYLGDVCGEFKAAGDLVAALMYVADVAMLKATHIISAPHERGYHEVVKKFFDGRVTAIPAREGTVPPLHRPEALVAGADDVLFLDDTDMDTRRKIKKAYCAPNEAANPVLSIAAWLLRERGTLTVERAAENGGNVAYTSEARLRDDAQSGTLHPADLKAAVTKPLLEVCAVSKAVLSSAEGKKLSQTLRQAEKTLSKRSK

[8] = target: T4, Tyrosyl-tRNA synthetase, putative (Trypanosoma cruzi (strain CL Brener)); test: Trypanosoma cruzi tyrosyl tRNA synthetase (TcYRS) SOP; format: functional; conditions: 30 µM
[9] = target: Chromo domain-containing protein 1 (Saccharomyces cerevisiae (strain ATCC 204508 / S288c) (Baker's yeast)) (UniProt P32657); test: ScCHD-1 Enzyme Inhibition Assay; format: functional; conditions: 30 µM; also: in the data most compounds retested in dose-response had high values
Chain of Chromo domain-containing protein 1 (Saccharomyces cerevisiae (strain ATCC 204508 / S288c) (Baker's yeast)) (P32657 whole entry, the tested form may be a part): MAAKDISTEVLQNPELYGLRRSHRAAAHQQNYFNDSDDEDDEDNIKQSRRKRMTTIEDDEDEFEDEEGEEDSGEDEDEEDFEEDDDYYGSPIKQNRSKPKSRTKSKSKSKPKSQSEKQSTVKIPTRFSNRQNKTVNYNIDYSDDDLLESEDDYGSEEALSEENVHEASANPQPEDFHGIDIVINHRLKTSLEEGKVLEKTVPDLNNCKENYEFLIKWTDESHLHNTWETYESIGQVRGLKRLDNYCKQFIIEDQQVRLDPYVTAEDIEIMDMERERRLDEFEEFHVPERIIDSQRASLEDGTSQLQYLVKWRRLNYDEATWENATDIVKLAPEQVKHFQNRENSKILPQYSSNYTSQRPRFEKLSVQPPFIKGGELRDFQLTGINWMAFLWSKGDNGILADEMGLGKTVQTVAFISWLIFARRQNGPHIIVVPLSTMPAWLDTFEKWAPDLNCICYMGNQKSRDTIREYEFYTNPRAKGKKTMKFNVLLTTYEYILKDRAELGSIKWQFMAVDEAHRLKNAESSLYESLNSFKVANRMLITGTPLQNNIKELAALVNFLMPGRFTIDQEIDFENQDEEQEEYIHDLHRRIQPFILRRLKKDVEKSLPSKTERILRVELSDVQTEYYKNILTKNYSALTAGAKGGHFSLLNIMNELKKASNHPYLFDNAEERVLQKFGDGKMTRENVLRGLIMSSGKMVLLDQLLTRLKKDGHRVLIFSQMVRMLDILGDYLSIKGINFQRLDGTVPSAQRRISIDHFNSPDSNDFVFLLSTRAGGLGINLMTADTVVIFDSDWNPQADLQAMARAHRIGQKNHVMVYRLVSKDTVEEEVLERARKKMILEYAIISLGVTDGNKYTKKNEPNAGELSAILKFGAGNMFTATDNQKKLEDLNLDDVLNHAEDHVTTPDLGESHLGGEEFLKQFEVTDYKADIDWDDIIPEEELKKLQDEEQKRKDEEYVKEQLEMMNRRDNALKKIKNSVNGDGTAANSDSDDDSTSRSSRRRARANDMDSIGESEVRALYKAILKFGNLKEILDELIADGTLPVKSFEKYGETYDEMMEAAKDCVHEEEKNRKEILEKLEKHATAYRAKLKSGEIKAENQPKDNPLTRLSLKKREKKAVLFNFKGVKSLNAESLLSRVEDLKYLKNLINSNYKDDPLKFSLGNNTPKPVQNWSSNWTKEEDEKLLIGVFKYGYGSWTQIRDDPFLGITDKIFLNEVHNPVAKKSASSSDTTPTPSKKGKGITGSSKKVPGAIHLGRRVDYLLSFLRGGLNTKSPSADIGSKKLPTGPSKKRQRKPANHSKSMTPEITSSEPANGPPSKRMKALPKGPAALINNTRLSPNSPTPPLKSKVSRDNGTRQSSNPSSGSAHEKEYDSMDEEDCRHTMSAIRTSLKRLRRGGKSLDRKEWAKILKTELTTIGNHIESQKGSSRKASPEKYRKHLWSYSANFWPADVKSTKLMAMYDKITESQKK

Chain of Protein translocase subunit SecA (Escherichia coli (strain K12)) (P10408 whole entry): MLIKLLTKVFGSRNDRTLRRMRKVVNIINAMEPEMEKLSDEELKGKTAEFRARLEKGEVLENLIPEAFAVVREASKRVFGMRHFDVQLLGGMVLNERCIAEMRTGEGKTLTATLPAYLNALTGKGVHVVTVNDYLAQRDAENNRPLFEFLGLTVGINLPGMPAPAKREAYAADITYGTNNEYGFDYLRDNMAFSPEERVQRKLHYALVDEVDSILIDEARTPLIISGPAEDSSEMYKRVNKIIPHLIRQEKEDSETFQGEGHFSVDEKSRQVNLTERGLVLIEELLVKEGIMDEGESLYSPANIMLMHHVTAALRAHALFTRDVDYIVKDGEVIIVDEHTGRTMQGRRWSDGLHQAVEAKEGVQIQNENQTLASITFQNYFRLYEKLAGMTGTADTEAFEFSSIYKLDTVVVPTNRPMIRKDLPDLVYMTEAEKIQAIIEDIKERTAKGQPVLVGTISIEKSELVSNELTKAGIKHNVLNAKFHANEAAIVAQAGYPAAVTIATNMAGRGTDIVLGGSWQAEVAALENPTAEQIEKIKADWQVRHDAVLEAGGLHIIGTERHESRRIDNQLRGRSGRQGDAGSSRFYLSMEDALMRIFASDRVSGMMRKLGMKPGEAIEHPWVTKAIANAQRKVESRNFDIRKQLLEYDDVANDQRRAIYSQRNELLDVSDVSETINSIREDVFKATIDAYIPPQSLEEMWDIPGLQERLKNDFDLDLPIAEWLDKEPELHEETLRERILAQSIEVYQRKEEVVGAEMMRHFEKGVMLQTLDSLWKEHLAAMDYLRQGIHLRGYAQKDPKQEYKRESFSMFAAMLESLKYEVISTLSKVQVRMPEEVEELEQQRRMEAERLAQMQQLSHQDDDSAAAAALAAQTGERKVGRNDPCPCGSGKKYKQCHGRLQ

Compound	Percent Effect [1] [%]	Percent Effect [2] [%]	Percent Effect [3] [%]	Percent Effect [4] [%]	Percent Effect (Trypanosoma cruzi) [%]	Percent Effect [5] [%]	Percent Effect [6] [%]	Percent Effect (Homo sapiens) [%]	Percent Effect [7] [%]	Percent Effect [8] [%]	Percent Effect [9] [%]
Cc1nn(C)c(Cl)c1C1CCCN1C(=O)c1ccc2c(c1)OCO2 (stereo unspecified)	-1.18	-2.7	-7.03	-0.722	-5.38	-2	-0.901	13.8	0.493	-6.17	0.203
COc1cccc(CCNS(=O)(=O)c2ccc(NC(C)=O)cc2)c1	-3.33	5.26	4.42	-2.24	-4.58	-8.28	17	21.2	1.06	10.4	-4.22
Cc1cc(C)n(C2CCCN(C(=O)CCNS(C)(=O)=O)C2)n1 (stereo unspecified)	2.69	-6.33	-12.4	-1.59	-0.103	7.53	8.58	12.6	2.08	7.59	-22.7
Cc1cc(C(C)NC(=O)N2CCC(n3cncn3)CC2)c(C)s1 (stereo unspecified)	-4.4	7.59	-0.225	9.65	1.23	-2.28	-4.01	3.67	1.48	3.8	-3.57
COc1ccc(CNC(=O)Nc2cccnc2N2CCCC2)cc1O	-2.46	16.2	-3.7	16.1	4.81	-7.62	1.62	7.88	2.46	16.1	-7.7
COc1cccc(C2CCCN2C(=O)c2cc3c([nH]c2=O)CCC3)c1 (stereo unspecified)	-1.17	5.41	0.0672	-4.05	1.17	25	16	5.64	7.92	6.1	-6.8
CN1C(=O)C(c2ccccc2)CC12CCN(CCOCCO)CC2 (stereo unspecified)	1.44	10.7	-6.48	0.314	-9.64	3.12	19.2	15.2	3.83	-8.64	-5.07
Cn1ccc(-c2cc(C(=O)N3CCOCC3)c3ccccn23)n1	1.94	10.8	19.9	17.5	-8.5	2.87	12.7	35.5	-4.32	2.56	-7.76
CCN(c1ccc(C(=O)N2CCCC2)cc1)S(=O)(=O)CC	2.05	-1.39	3.96	-5.1	-0.486	1.32	2.46	-27.1	1.05	0	2.93
CC(C)NC(=O)[C@@H]1C[C@H](N)CN1C(=O)c1cc2ccccc2[nH]c1=O	-3.02	20.8	-9.81	9.13	4.76	4.86	12.3	-0.74	8.42	15.4	-6.54
CNC(=O)CS(=O)(=O)Cc1coc(-c2ccc(F)cc2)n1	-2.82	5.41	-2.17	1.48	3.67	2.38	7.59	-3.27	5.82	12.2	-1.98
CC(=O)Nc1nc(C2CCN(CC(N)=O)CC2)cs1	-1.36	-6.76	6.42	5.54	-4.35	3.48	-3.9	5.69	0	-3.9	11
O=C(CN1CCCCCCC1=O)NCc1ccccn1	-1.09	5.48	-2.69	1.29	2.78	2.4	1.46	0.819	5.21	11.1	-5.16
COCCN1C(=O)[C@]2(CC[C@@H]3CN(C(=O)NC4CCCC4)C[C@@H]32)N=C1C	-2.35	8	-3.34	5.66	4.83	-52.5	6.84	-7.18	-7.29	10	-9.58
CCn1cc2c(n1)CN(Cc1nccs1)CC2COCC1CC1 (stereo unspecified)	-2.47	13.3	8.82	0.752	-0.197	3.03	6.61	0.895	6.38	11.5	-4.67
O=S(=O)(NCc1ccccc1Cn1cncn1)C1CCCC1	-2.89	8.86	4.47	2.98	-3.59	1.5	10.1	5.73	8.33	12.7	-12.6
